# Assay results as given in PubChem BioAssay (NCATS).
# Inconclusive results are not listed. Where a call stands in place of a potency, no number is given. Active and inactive are the calls of the source. Calls follow the shape of the dose curve; as a rule, active = well fitted curve in the direction sought with a large enough effect; inconclusive = small, poorly fitted or top-dose-only effect, or another doubt; inactive = no such curve, though single readings can be large; an effect the other way counts as inactive or inconclusive.
# How the values were obtained:
# [1] = UWB1.289 Cancer Cell Toxicity qHTS against the NCATS CANVASS Library (AID 1347347); also: nearly all actives have a fitted effect of over 60% in size; also: potency is read from the fitted curve at half-maximal effect
# How it was run: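 Cells were seeded at 1000 per well, allowed 4 h at 37 degrees C/5% CO2, then pin-treated with an 11-point compound series. After 72 h, viability was read as CellTiter-Glo luminescence following 15min at room temperature.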
# [2] = HPAF-II 24hr Apoptosis Induction qHTS against the NCATS CANVASS Library (AID 1347356)
# How it was run: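 HPAF-II cells (500/well) exposed to compounds in 11-point series for 24 h at 37 degrees C; caspase-3/7 activity read by Caspase-Glo luminescence after 15 min at room temperature. Doxorubicin titration as control.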
# [3] = HPAF-II 12hr Apoptosis Induction qHTS against the NCATS CANVASS Library (AID 1347358)
# How it was run: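 HPAF-II cells, 500/well in DMEM + 10% FBS, exposed 12 hours at 37 degrees C to compound (11-point). Caspase-Glo 3/7 added for 15 min at room temperature; luminescence reflects caspase-3/7 activity.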
# [4] = HPAF-II 18hr Apoptosis Induction qHTS against the NCATS CANVASS Library (AID 1347360)
# How it was run: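 Caspase-3/7 activation was measured with luminescent Caspase-Glo 3/7 reagent (15 min, RT) in HPAF-II cancer cells (500 cells/well). Before detection, cells had been treated for 18 h at 37 C with compounds (11 points).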
# [5] = HEK293 12hr Apoptosis Induction qHTS against the NCATS CANVASS Library (AID 1347361); also: potency is read from the fitted curve at half-maximal effect
# How it was run: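 HEK293 cells (500/well, DMEM + 10% FBS) were exposed to natural products across an 11-point series for 12 hours at 37 degrees C. Caspase-3/7 activity was then measured with DEVD luciferase luminescence after 15 min at room temperature.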
# [6] = system: NAD(P)H diaphorase (Clostridium kluyveri); experiment: Diaphorse counterscreen qHTS: Assay Interference Panel against the NCATS CANVASS Library (AID 1347362)
# How it was run: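 Clostridium kluyveri diaphorase in PBS + 0.01% Tween-20 preincubated 15 min with compounds. Resazurin and NADH then added for 5 min at room temperature in the dark; resorufin fluorescence read (ex 525, em 598).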
# [7] = biological target: Luciferin 4-monooxygenase (Photinus pyralis) (UniProt P08659); experiment: Firefly luciferase counterscreen qHTS: Assay Interference Panel against the NCATS CANVASS Library (AID 1347363); also: series mostly up to about 57 µM
# How it was run: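 Purified P. pyralis luciferase (0.04 ug/mL, 4x reagent) added to Tris-acetate buffer with 0.013 mM D-luciferin, 0.013 mM ATP and 13.3 mM Mg-acetate; compounds preincubated 15 min, then luminescence read after 5 min, RT.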
# [8] = KB-8-5-11 Cancer Cell Toxicity qHTS against the NCATS CANVASS Library (AID 1347364); also: nearly all actives have a fitted effect of over 75% in size; also: potency is read from the fitted curve at half-maximal effect
# How it was run: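 KB-8-5-11 cells, 500/well in DMEM + 10% FBS, given compounds in an 11-point series. Incubated 72 h at 37 °C. Viability by CellTiter-Glo luminescence. Confirmation also run with 1 uM tariquidar.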
# [9] = KB-3-1 Cancer Cell Toxicity qHTS against the NCATS CANVASS Library (AID 1347366); also: nearly all actives have a fitted effect of over 75% in size; also: potency is read from the fitted curve at half-maximal effect
# How it was run: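 CellTiter-Glo luminescence measured viability after 72 h at 37C. KB-3-1 cells were seeded at 500 per well in DMEM/10% FBS.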
# [10] = qHTS for ATAD5 Agonist screened against the NCATS CANVASS Library (AID 1347367);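 also: luciferase reporter driven by ATAD5 which rises upon DNA damage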
# How it was run: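 Genotoxicity via ATAD5-luciferase luminescence after 16 h compound exposure (11-point series) at 37C in HEK293T-ATAD5 cells. CellTiter-Fluor viability read precedes the luminescence read; MMS serves as positive control.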
# [11] = J3T Cancer Cell Toxicity qHTS against the NCATS CANVASS Library (AID 1347371); also: potency is read from the fitted curve at half-maximal effect
# How it was run: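 J3T dog glioma cells, 500 per well, treated 72 h at 37C with compounds (11-point qHTS); viability from ATP content by CellTiterGlo luminescence; bortezomib titration as control.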
# [12] = biological target: Nuclear receptor subfamily 1 group I member 3 (Homo sapiens) (UniProt Q14994); experiment: qHTS for Constitutive Androstane Receptor (CAR) Antagonist screened against the NCATS CANVASS Library (AID 1347372); also: potency is read from the fitted curve at half-maximal effect
# How it was run: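 HepG2 cells stably carrying hCAR and CYP2B6-2.2kb luciferase reporter, 2500 cells/well, compound with 50 nM CITCO agonist for 24hr at 37C. ONE-Glo luminescence measured CAR activity; CellTiter-Fluor read viability.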
# [13] = 10-beta competent E. coli microbial cell viability qHTS against the NCATS CANVASS Library (AID 1347376); also: series mostly up to about 46 µM
# How it was run: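 10-beta competent E. coli (0.2 OD) were exposed overnight at 37C to compounds in an 11-point series. Viability was read as ATP-dependent BacTiter-Glo luminescence after 20 min at room temperature.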
# [14] = Inflammasome Signaling qHTS Counterscreen: IL-1-beta AlphaLISA counterscreen against the NCATS CANVASS Library (AID 1347381);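 also: cell-free check with purified IL-1β in medium and no THP-1 cells; series mostly up to about 57 µM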
# How it was run: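 Cell-free interference check: compounds added to medium spiked with 4 pg purified IL-1β. Anti-IL-1β acceptor beads (6 ug/mL) with 0.6 nM biotinylated antibody added for 1 h at RT, then streptavidin donor beads (24 ug/mL) for 30 min in the dark. AlphaLISA read at 680/615 nm.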
# [15] = Cytotoxicity qHTS for assessment of Hepg2 cells membrane integrity screened against the NCATS CANVASS Library (AID 1347387)
# How it was run: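 HepG2 cells (2000/well) attached overnight, then exposed 5 hr at 37C to compounds in an 11-point series (0.59 nM - 46 uM final). LDH release from damaged membranes read fluorometrically (CytoTox-ONE; 560/590 nm) after 10 min at room temperature.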
# [16] = qHTS assay for small molecule disruptors of mitochondrial membrane potential screened against the NCATS CANVASS Library (AID 1347389); also: nearly all actives have a fitted effect of over 60% in size; also: potency is read from the fitted curve at half-maximal effect
# How it was run: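 HepG2 cells (2,000/well) plated overnight, then exposed to compounds in 11-point qHTS series for 1 h at 37C before 30 min Mito-MPS dye; depolarization read as fall in red aggregate (590 nm) to green monomer (535 nm) fluorescence.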
# [17] = Vero-766 cells viability qHTS against the NCATS CANVASS Library: Counterscreen for Zika virus inhibition assay (AID 1347394); also: nearly all actives have a fitted effect of over 60% in size; also: potency is read from the fitted curve at half-maximal effect
# How it was run: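 CellTiter Glo luminescence measured cytotoxicity after 72 h at 37C in uninfected Vero 766 cells, plated at 1000 cells/well. Compounds were applied in an 11-point series. Wells without cells defined 100% inhibition.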
# [18] = Viability qHTS for inhibitors of the SERCaMP assay screened against the NCATS CANVASS Library (AID 1347400); also: nearly all actives have a fitted effect of over 70% in size; also: potency is read from the fitted curve at half-maximal effect
# How it was run: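 SH-SY5Y-GLuc SERCaMP MJH297-derived cells, 1000/well, plated 4 h, then exposed to compounds in an 11-point qHTS series for 48 h at 37C. Viability read as CellTiter-Glo luminescence.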
# [19] = Redox Reaction Profiling qHTS: Assay Interference Panel against the NCATS CANVASS Library (AID 1347401)
# How it was run: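 Compounds in 11-point series incubated with 5 uM resazurin and 200 uM DTT in 50 mM HEPES pH 7.3, 50 mM NaCl. Resorufin fluorescence (Ex 525/Em 598) read before and after 15 min in the dark.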
# [20] = biological target: Cytochrome P450 2D6 (Homo sapiens) (UniProt P10635); experiment: qHTS Assay for Inhibitors and Substrates of Cytochrome P450 2D6 (AID 891); also: potency is read from the fitted curve at half-maximal effect; nearly all actives have a fitted effect of over 60% in size
# How it was run: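 Human CYP2D6 (5 nM) with 30 uM Luciferin-ME EGE (at Km) in 100 mM KPO4, compound preincubated 10 min, then NADPH regeneration system for 60 min at room temperature. Luciferin read by luminescence; normalized to 1.43 uM quinidine.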
# Sequence of Nuclear receptor subfamily 1 group I member 3 (Homo sapiens) (Q14994 whole entry, looked up): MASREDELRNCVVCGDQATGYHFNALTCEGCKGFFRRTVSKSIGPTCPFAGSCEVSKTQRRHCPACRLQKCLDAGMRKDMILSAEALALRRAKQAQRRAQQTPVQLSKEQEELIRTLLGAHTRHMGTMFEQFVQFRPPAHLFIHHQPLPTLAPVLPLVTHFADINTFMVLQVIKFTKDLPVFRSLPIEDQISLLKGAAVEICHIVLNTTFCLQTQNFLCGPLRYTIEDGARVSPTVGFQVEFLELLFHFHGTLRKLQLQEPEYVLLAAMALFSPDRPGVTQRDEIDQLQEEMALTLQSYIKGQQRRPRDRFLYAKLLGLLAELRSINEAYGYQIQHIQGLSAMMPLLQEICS
# Sequence of Luciferin 4-monooxygenase (Photinus pyralis) (P08659 whole entry, looked up): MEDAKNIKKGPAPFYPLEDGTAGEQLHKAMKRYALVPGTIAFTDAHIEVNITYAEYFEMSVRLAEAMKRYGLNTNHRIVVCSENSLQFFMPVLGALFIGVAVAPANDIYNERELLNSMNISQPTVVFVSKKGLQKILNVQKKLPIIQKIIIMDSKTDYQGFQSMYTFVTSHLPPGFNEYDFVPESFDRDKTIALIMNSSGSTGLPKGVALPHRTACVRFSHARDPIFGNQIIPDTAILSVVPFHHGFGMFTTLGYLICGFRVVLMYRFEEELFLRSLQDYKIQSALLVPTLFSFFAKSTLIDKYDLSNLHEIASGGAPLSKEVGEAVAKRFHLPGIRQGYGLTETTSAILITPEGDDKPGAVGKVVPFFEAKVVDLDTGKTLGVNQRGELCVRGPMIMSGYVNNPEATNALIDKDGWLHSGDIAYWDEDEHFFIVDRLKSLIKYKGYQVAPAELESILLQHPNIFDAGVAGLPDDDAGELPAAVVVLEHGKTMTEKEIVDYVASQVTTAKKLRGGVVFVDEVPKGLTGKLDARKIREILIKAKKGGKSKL
# Sequence of Cytochrome P450 2D6 (Homo sapiens) (P10635 whole entry, looked up): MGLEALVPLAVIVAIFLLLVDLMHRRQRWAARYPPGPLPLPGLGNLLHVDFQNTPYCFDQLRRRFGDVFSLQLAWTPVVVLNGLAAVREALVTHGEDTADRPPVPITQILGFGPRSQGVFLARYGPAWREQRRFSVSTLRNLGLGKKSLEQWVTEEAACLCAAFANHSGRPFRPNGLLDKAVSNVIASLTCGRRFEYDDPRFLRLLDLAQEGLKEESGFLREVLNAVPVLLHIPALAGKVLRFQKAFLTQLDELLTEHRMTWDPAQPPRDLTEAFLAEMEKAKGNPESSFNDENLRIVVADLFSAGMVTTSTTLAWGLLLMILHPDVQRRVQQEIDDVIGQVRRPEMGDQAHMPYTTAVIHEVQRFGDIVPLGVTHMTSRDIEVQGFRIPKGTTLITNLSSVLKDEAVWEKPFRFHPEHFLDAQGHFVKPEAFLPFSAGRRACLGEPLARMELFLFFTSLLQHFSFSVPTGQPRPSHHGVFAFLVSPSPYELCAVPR
Compound,Potency [1],outcome [2],outcome [3],outcome [4],Potency [5],outcome [6],outcome [7],Potency [8],Potency [9],Potency [10],Potency [11],Potency [12],outcome [13],outcome [14],outcome [15],Potency [16],Potency [17],Potency [18],Potency [19],Potency [20]
CC[N@@+]1([O-])C[C@]2(C)CC[C@@H](O)[C@@]34C5C[C@H]6CC[C@@]5(C(C[C@H]23)C41)[C@H](O)[C@@]6(O)CO (stereo not given in full),inactive,inactive,inactive,inactive,inactive,inactive,inactive,inactive,inactive,inactive,inactive,inactive,inactive,inactive,inactive,inactive,inactive,inactive,inactive,
C[C@@H]1CC[C@@H](c2ccoc2)N2C[C@@]3(CC[C@@H]12)CS[C@@]1(CC[C@H]2[C@H](C)CC[C@@H](c4ccoc4)N2[C@@H]1O)C3,6.66 µM (active),,,,8.33 µM (active),inactive,inactive,8.33 µM (active),8.33 µM (active),,9.35 µM (active),8.31 µM (active),inactive,inactive,,13.2 µM (active),7.41 µM (active),13.5 µM (active),inactive,
O=C(CCCN1CCC2(CC1)C(=O)N(Cc1cccc(F)c1)CN2c1ccccc1)c1ccc(F)cc1,,,,,,,,,,,,,,,,,,,,3.16 µM (active)
COc1ccc(C23Oc4cc(OC)cc(OC)c4[C@](O)([C@H](c4ccccc4)C2C(=O)NCCCCNC(=O)c2ccccc2)[C@@H]3O)cc1 (stereo not given in full),inactive,inactive,inactive,inactive,inactive,inactive,inactive,inactive,inactive,inactive,inactive,inactive,inactive,inactive,inactive,inactive,inactive,inactive,inactive,
CNCCc1ccc(O)cc1,inactive,inactive,inactive,inactive,inactive,inactive,inactive,inactive,inactive,inactive,inactive,inactive,inactive,inactive,inactive,inactive,inactive,inactive,inactive,
CCN1C[C@]2(C)CC[C@@H](O)[C@]34C1[C@H](C[C@H]23)C12CCC(CC14)[C@](O)(CO)[C@H]2O (stereo not given in full),inactive,inactive,inactive,inactive,inactive,inactive,inactive,inactive,inactive,inactive,inactive,,inactive,inactive,inactive,inactive,inactive,inactive,inactive,
